# This is a sample that favours compounds with a hit; in the whole collection about 8.2% have one here.
# KB-3-1 cytotox: kills parental KB-3-1 adenocarcinoma cells. KB-3-1 viability, CellTiter-Glo ATP luminescence, 72 h. Potency, µM (doses to about 46.1 µM), most hits filed as cytotoxic. 400,000 tested, 1.4% active. AID 1347075; also: nearly all actives have a fitted effect of over 60% in size
#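 72 h, 37 °C compound treatment of KB-3-1 parental cells; CellTiter-Glo added, 10 min, luminescence read. Data corrected against DMSO-only plates and normalized before curve fitting.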
# SW480 rereplic: inducers of DNA re-replication in SW480 colon cancer cells | SW480 DNA re-replication, Hoechst DNA content imaging, 48 h | 340,000 tested, 1.8% active | Potency, µM (series often up to 46.1 µM), usual class: activators; also: nearly all actives have a fitted effect of over 55% in size
#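 SW480 cells exposed to compounds for 48 hr at 37 C, 5% CO2, then Hoechst-stained 40 min. Nuclear DNA content imaged by fluorescence scanning (405 nm excitation, 500-530 nm emission); re-replication scored as increased high-intensity nuclei.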
# MCF10A rereplic: induces DNA re-replication in MCF 10a normal breast cells; 350,000 tested, 2.9% active; Potency, µM (top dose mostly 46.1 µM), actives largely listed as activators; AID 624296; MCF 10A DNA re-replication, Hoechst nuclear intensity, 48 h; also: nearly all actives have a fitted effect of over 50% in size
# KB-V1 cytotox: kills drug-selected multidrug resistant KB-V1 cells; KB-V1 MDR cells viability, CellTiter-Glo, 72 h; Potency, µM (titrated, usually from 46.1 µM), usual class: cytotoxic; 400,000 tested, 3.4% active; also: nearly all actives have a fitted effect of over 60% in size
#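 Cells of the MDR subline KB-V1 are plated, dosed with compound at multiple concentrations, and incubated 72 h at 37 degrees C; CellTiter-Glo is then added and luminescence read after 10 min.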
# ELG1 DNA repair: blocks ELG1-dependent DNA repair in HEK293T cells | Potency, µM (titrated, usually from 46.1 µM), most hits filed as inhibitors | AID 504467 | 330,000 tested, 2.3% active | HEK293T ELG1-luciferase reporter, luminescence, 16 h; DNA damage induced by 5-fluorouridine; also: nearly all actives have a fitted effect of over 55% in size
#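 Luminescence from the luciferase reporter, measured 30 min after ONE-Glo reagent at room temperature, was the read-out. Beforehand, 2,000 cells per well were exposed for 16 hr at 37 °C to 5-fluorouridine together with compound or vehicle.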
# ELG1 FLuc counter: luciferase inhibition in cell-free luciferin readout for ELG1 hits | shares compounds with ELG1 DNA repair | cell-free firefly luciferase luminescence counter-screen, ViewLux | Potency, µM (doses to about 46.1 µM), most hits filed as inhibitors | 350 tested, 3% active | AID 624247
# ELG1 Luc conf: confirmation of human ELG1-dependent DNA repair inhibitors; shares compounds with ELG1 DNA repair; HEK293T ELG1-luciferase levels, luminescence; cells co-treated with 5-fluorouridine; Potency, µM (highest dose often 46.1 µM), usual class: inhibitors; 670 tested, 68% active; AID 624248; also: nearly all actives have a fitted effect of over 55% in size
# ELG1-Luc MMS: MMS-stimulated human ELG1 repair inhibition, confirmed | shares compounds with ELG1 DNA repair | HEK293T luciferase-tagged ELG1 level, MMS stimulated | Potency, µM (doses to about 46.1 µM), usual class: inhibitors | 670 tested, 53% active; also: nearly all actives have a fitted effect of over 60% in size
# ELG1 5FU viab: confirmation of ELG1 repair inhibitors: viability with 5FU; cell viability with 5-FU, ELG1-dependent repair; Potency, µM (top dose mostly 46.1 µM), usual class: cytotoxic; shares compounds with ELG1 DNA repair; 670 tested, under 10 active; AID 624250;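 also: ELG1-luc HEK293T cells cotreated with 5-fluorouridine at 10 µM final; viability measured 16 h after compound addition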
# ELG1 MMS cell: confirmation of ELG1 repair inhibitors: viability with MMS; shares compounds with ELG1 DNA repair; 670 tested, 33% active; Cell viability with MMS, ELG1-dependent DNA repair; Potency, µM (titrated, usually from 46.1 µM), most hits filed as cytotoxic;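 also: ELG1-luc HEK293T cells co-treated with 10 µM MMS; viability read 16 h after compound addition; nearly all actives have a fitted effect of over 60% in size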
# ELG1 unstim viab: affects unstimulated cell viability, ELG1 hit counter-screen; shares compounds with ELG1 DNA repair; cell viability counter-screen, unstimulated, luminescence; Potency, µM (series often up to 45.9 µM), usual class: cytotoxic; 900 tested, 8% active;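 also: compound exposure lasted 16 hours before reading; nearly all actives have a fitted effect of over 55% in size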
# FLuc biochem: counter-screen for ELG1 repair inhibitors: firefly luciferase inhibition | shares compounds with ELG1 DNA repair | purified firefly luciferase, luminescence counter-screen | Potency, µM (top dose mostly 57.5 µM), hits mostly inhibitors | 350 tested, 10% active | AID 624253
# Hits are given with their value; - = inactive; ? = inconclusive; . = no result given; ! = not confirmed by another sample; [ ] = dose if it differs, or a comment. Calls follow the shape of the dose curve; as a rule, active = well fitted curve in the direction sought with a large enough effect; inconclusive = small, poorly fitted or top-dose-only effect, or another doubt; inactive = no such curve, though single readings can be large; an effect the other way counts as inactive or inconclusive.
SMILES,KB-3-1 cytotox,SW480 rereplic,MCF10A rereplic,KB-V1 cytotox,ELG1 DNA repair,ELG1 Luc conf,ELG1-Luc MMS,ELG1 5FU viab,ELG1 MMS cell,ELG1 unstim viab,others
Cc1ccc(Cl)cc1NC(=O)C(C)n1nc(-c2ccccc2)ccc1=O (centres undefined),-,.,.,-,.,.,.,.,.,.,
C[C@H]1CN([C@@H](C)CO)C(=O)c2cc(-c3cccc(F)c3)cnc2O[C@H]1CN(C)C(=O)c1cnccn1,-,.,.,-,.,.,.,.,.,.,
COc1ccc(OCC(=O)Nc2ccc(-c3nc4cc(C)c(C)cc4o3)cc2)cc1,.,.,.,.,.,.,.,.,.,?,ELG1 FLuc counter=-;FLuc biochem=15µM!
COc1cccc2c1C(=O)/C(=C\c1ccc(N(C)C)cc1)C2,-,.,.,?,.,.,.,.,.,?,
COC(=O)C1C(=O)C=C(N2CCOCC2)CC1(C)C (centres undefined),-,-,-,-,4.1µM,-,-,-,-,-,
CC(NC(=O)c1ccccc1NC(=O)CN1CCN(c2ccccc2O)CC1)c1ccccc1 (centres undefined),-,-,-,?,2.31µM,5.6µM,?,?,?,-,
CCOC(=O)N1CCN(c2ccccc2O)CC1,-,-,-,-,-,.,.,.,.,.,
CSc1ccc(C(=O)c2[nH]c(=O)[nH]c2C)cc1,-,-,-,5.8µM,?,.,.,.,.,?,ELG1 FLuc counter=-;FLuc biochem=?
Cc1cccn2c(CNCC3(c4ccccc4)CCCC3)c(C(=O)N3CCOCC3)nc12,-,-,-,?,2.91µM,?,12.5µM,-,25µM,?,
COc1ccc(/C=C/c2onc(C)c2S(=O)(=O)N2CCC(C(=O)N3CCCCCC3)CC2)cc1,?,-,?,-,2.6µM,3.1µM,16µM,?,-,-,
COc1ccc(C(=O)N/N=C(/C)c2ccc(N3CCCCC3)cc2)cc1,-,-,-,-,-,.,.,.,.,.,
COc1ccc(N(CC(=O)NC2CCCC2)C(=O)Cn2nnc(-c3ccc(F)cc3)n2)cc1,-,-,-,-,-,.,.,.,.,.,
Cc1ccc(NS(=O)(=O)c2ccc3oc(=O)c4ncn(C)c4c3c2)cc1C,-,.,.,-,.,.,.,.,.,.,
ICC[n+]1csc2ccccc21,-,.,.,-,.,.,.,.,.,-,
CCCCNC(=O)c1ccc2nc(CC)c(N(CC)CCOC)n2c1,-,.,.,-,.,.,.,.,.,.,
COc1cccc(NS(=O)(=O)c2ccc3c(c2)CCN3C(C)=O)c1,?,-,-,?,2.1µM,?,6.3µM,-,4.4µM,?,
COc1ccc(Cl)cc1NC(=O)CN(C)C(=O)c1n[nH]c2ccccc12,-,-,-,-,8.2µM,.,.,.,.,.,
CCOc1ccc(CCNc2nc3c(c(=O)n(C)c(=O)n3C)n2CC)cc1OCC,14.6µM,-,-,?,?,14.1µM,11.2µM,-,-,-,ELG1 FLuc counter=-;FLuc biochem=-
Cc1ccc(C(=O)Cn2c3c(sc2=N)CCCC3)cc1,.,.,.,.,.,.,.,.,.,?,ELG1 FLuc counter=-;FLuc biochem=0.092µM
COCCN1Cc2cc3cc(C)ccc3nc2SC1=Nc1cccc(OC)c1,-,-,?,-,?,.,.,.,.,.,
Cc1ccccc1OCC(=O)Nc1ccc(C)c(S(=O)(=O)N2CCCCCC2)c1,-,-,-,11.6µM,1.3µM,28.1µM,6.28µM,?,8.88µM,-,
Cc1ccc(S(=O)(=O)NCCc2nnc3ccc(SCC(=O)Nc4nc5ccccc5s4)nn23)cc1,.,.,.,.,-,-,-,-,-,-,ELG1 FLuc counter=?;FLuc biochem=-
CC1CCCCC1NC(=O)CN1C(=O)NC(C)(c2ccc(OC(F)F)cc2)C1=O (centres undefined),-,-,-,?,-,.,.,.,.,-,ELG1 FLuc counter=-;FLuc biochem=-
C[C@H]1CN([C@@H](C)CO)C(=O)CCCn2nncc2CO[C@H]1CN(C)C(=O)C1CCCCC1,-,.,.,?,.,.,.,.,.,.,
COc1ccc(C(=O)Nc2cc3c(cc2N2CCCCC2)n(C)c(=O)n3C)cc1OC,-,-,?,-,-,?,-,?,-,-,ELG1 FLuc counter=-;FLuc biochem=-
SMILES,KB-3-1 cytotox,SW480 rereplic,MCF10A rereplic,KB-V1 cytotox,ELG1 DNA repair,ELG1 Luc conf,ELG1-Luc MMS,ELG1 5FU viab,ELG1 MMS cell,ELG1 unstim viab,others
COC(=O)c1cc(C(=O)OCC(=O)N(C)C2CCS(=O)(=O)C2)cc([N+](=O)[O-])c1 (centres undefined),-,-,-,-,-,.,.,.,.,.,
O=C(Cn1c(=O)c2ccccc2n(CC(=O)Nc2ccc(F)cc2F)c1=O)NCCc1ccccc1,-,.,.,-,.,.,.,.,.,.,
COC(=O)c1nc2n(n1)C(c1cccc(Cl)c1)C(C(=O)Nc1ccccc1OC)=C(C)N2 (centres undefined),-,.,.,-,.,.,.,.,.,.,
CC(C)C(=O)SCCCCCCC(=O)Nc1nc(-c2ccccc2)cs1,.,.,.,.,.,.,.,.,.,-,
Cc1cc(C(=O)COC(=O)C2=COCCO2)c(C)n1-c1ccccc1,-,-,-,13µM,?,.,.,.,.,?,ELG1 FLuc counter=11µM;FLuc biochem=0.092µM
O=C(OCC(=O)N1CCc2ccccc2C1)c1c(F)cccc1Cl,-,-,-,-,?,.,.,.,.,-,
CCOC(=O)C1(C(=O)OCC)C(C(=O)c2ccccc2)C1c1ccccc1 (centres undefined),?,-,-,-,.,.,.,.,.,.,
CC(=O)N1c2ccc(S(=O)(=O)NCCC(=O)Nc3ccc(OC(F)(F)F)cc3)cc2CC1C (centres undefined),-,?,?,-,?,.,.,.,.,.,
CC(=O)N1c2ccc(S(=O)(=O)NCCC(=O)NCc3ccc(N(C)C)cc3)cc2CC1C (centres undefined),-,?,?,-,4.61µM,12.5µM,-,?,-,-,
CCCn1c(N2CCN(CC(=O)c3c(C)n(C)c4ccc(OC)cc34)CC2)nc2c1c(=O)[nH]c(=O)n2C,-,-,-,-,1.46µM,3.54µM,?,?,-,?,ELG1 FLuc counter=-;FLuc biochem=-
C#CCNC(=O)C[C@@H]1C[C@@]2(C(=O)OCC)CCCC=C2N(CCC2=CCCCC2)C1=O,-,.,.,?,.,.,.,.,.,.,
Cc1ccc2cc(CN(CC3CCCO3)C(=S)Nc3ccccc3)c(=O)[nH]c2c1C (centres undefined),7.31µM,5.17µM,2.59µM,2.31µM,4.61µM,3.97µM,?,?,-,?,

# Source: PubChem BioAssay (National Center for Advancing Translational Sciences (NCATS))
